Measured values from PubChem BioAssay AID2472 (National Center for Advancing Translational Sciences (NCATS), 2010).
Screen size: about 290,000 compounds; about 2,000 (0.69%) were called active. Rule as the data show it: active = activity change below about -30%; inactive = the rest, inconclusive results apart. The full list was thinned out, with actives kept by preference.

Assay: qHTS Assay for Inhibitors of Fructose-1,6-bisphosphate Aldolase from Giardia Lamblia: Coupling assay counterscreen
Details: coupling enzyme system counterscreen, AmpLite Red fluorescence; at 58.2 µM (top of the series)
Procedure, shortened: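 Compounds tested against the coupling enzymes alone at 57.5 uM final; readout was AmpLite Red fluorescence (525/598 nm) after 20 min at RT.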
% is scaled to controls: 0 for no effect and ±100 for the full control effect.

| SMILES | activity change, negative = inhibition |
| --- | --- |
| COc1ccc(Cl)cc1NC(=O)COC(=O)C(CC(C)C)N1C(=O)C2CC=CCC2C1=O (configuration not stated) | -0.682% (inactive) |
| NCCCNCCCCN(CCCN)/[N+]([O-])=N/O | 1% (inactive) |
| Cc1c(C)c2ccc(OCC(=O)N3CCN(c4cccc(Cl)c4)CC3)cc2oc1=O | 1.47% (inactive) |
| COC(=O)N/N=C/c1cn(CCCOc2ccc(C)cc2)c2ccccc12 | -8.57% (inactive) |
| C=CCn1c(N)c(S(=O)(=O)c2cccs2)c2nc3ccccc3nc21 | -35.3% (active) |
| CC(=O)N(C1=C(Cl)C(=O)c2ccccc2C1=O)c1ccc(C(=O)O)cc1 | -85.1% (active) |
| O=C1Nc2ccc([N+](=O)[O-])cc2C1=Nc1cccc(CO)c1 | -33% (active) |
| COc1ccc(OCCCON2C(=O)c3ccccc3C2=O)cc1 | 0.279% (inactive) |
| C=C1CCN(Cc2ccc(OC)cc2)S(=O)(=O)c2ccccc21 | -9.95% (inactive) |
| Cc1cccc2[nH]c(CN(C)C(=O)C3CCC(=O)N(CCc4ccccc4)C3)nc12 (configuration not stated) | 2.15% (inactive) |
| CCCCC/C=C\C/C=C\C/C=C\CCCCCCC(N)=O | 2.69% (inactive) |
| COc1c(O)c2c(=O)cc(OC)c3c4c(OC)cc(=O)c5c(O)c(OC)c6c(c(c1C[C@@](C)(O)[C@H]6C(C)=O)c23)c54 | -12.5% (inactive) |
| Cc1ccc(OCC(=O)NCCCNC(=O)c2cccnc2)cc1C | -0.615% (inactive) |
| O=[N+]([O-])c1ccc(Sc2n[nH]c(-c3ccco3)n2)nc1 | 3.58% (inactive) |
| O=C(CCCn1c(SCC(=O)c2ccccc2)nc2ccccc2c1=O)NCC1CCCO1 (configuration not stated) | -0.079% (inactive) |
| CN(C)/C=C1/C(=O)Nc2ccccc21 | 2.47% (inactive) |
| c1ccc2c(Nc3ccncc3)nc(-c3ccc4c(c3)OCO4)nc2c1 | -0.804% (inactive) |
| CNC(=O)C1(C)C=CC2(CCCCC2)N1C(C)=O (configuration not stated) | -1.27% (inactive) |
| COc1ccc(N2CCN(C(=O)CCSCc3ccccc3F)CC2)cc1 | 2.76% (inactive) |
| CCOC(=O)c1cc2occc2n1CC(=O)NC1CCC(C)CC1 (configuration not stated) | -0.298% (inactive) |
| Cc1oc2c(c1C(=O)N1CCOCC1)C(=O)c1ccccc1C2=O | -40.8% (active) |
| N#Cc1c(N2CCCCC2)nc(N)c2c(N)nc(SCC(=O)O)cc12 | -31.7% (active) |
| COc1ccccc1C1C(C(N)=O)=C(C)Nc2nc(CCCO)nn21 (configuration not stated) | 1.82% (inactive) |

| SMILES | activity change, negative = inhibition |
| --- | --- |
| COc1ccc2oc(=O)c(C(=O)NCc3ccccn3)cc2c1 | -2.85% (inactive) |
| Cc1ccc(CSCCNC(=O)CN(c2ccc(F)cc2)S(C)(=O)=O)cc1 | -1.38% (inactive) |
| C#CCN1C(=O)C(O)(CC(=O)c2cc(OC)ccc2OC)c2ccccc21 (configuration not stated) | 2.24% (inactive) |
| Cc1ccc(C2C3=C(Nc4[nH]n(-c5ccccc5)c(=O)c42)c2ccccc2C3=O)cc1 (configuration not stated) | -44% (active) |
| CC(=O)Nc1ccc(NC(=O)C2CCCN(S(=O)(=O)c3ccc(Cl)cc3)C2)cc1 (configuration not stated) | 1.51% (inactive) |
| CC(C)CNS(=O)(=O)c1ccc(CCC(=O)NCc2ccc(Cl)cc2)cc1 | 2.27% (inactive) |
| C=C[C@](C)(O)CCC1C(=C)CCC2[C@@](C)(CO)CCC[C@@]12C (some centres not stated) | 1.09% (inactive) |
| COc1ccc(C(=O)CCc2ccccc2O)c(OC)c1 | -0.998% (inactive) |
| Oc1cc(O)c2c(c1)OC(c1ccc(O)c(O)c1)C(O)C2 (configuration not stated) | -34.5% (active) |
| CN(Cc1ccc(F)cc1Cl)S(=O)(=O)c1cccs1 | -12.4% (inactive) |
| COc1ccc(S(=O)(=O)Nc2c(C)n(C)n(-c3ccccc3)c2=O)cc1 | 0.385% (inactive) |
| COC(=O)c1ccc(CNC(=O)C2CCC(=O)N(Cc3ccccn3)C2)cc1 (configuration not stated) | 0.556% (inactive) |
| CCCCC/C=C\C/C=C\C/C=C\CCCCC(=O)NCC(=O)O | 4.26% (inactive) |
| COc1ccc(CNC(=O)C(C)NCc2ccccc2Cl)cc1 (configuration not stated) | -0.161% (inactive) |
| Cn1c(CCN2CCCC2)nc2cc(NS(=O)(=O)c3ccccc3)ccc21 | -1.06% (inactive) |
| O=C(Nc1cc(C(=O)Nc2ccc(S(=O)(=O)O)cc2)cc(C(=O)Nc2ccc(S(=O)(=O)O)cc2)c1)Nc1cc(C(=O)Nc2ccc(S(=O)(=O)O)cc2)cc(C(=O)Nc2ccc(S(=O)(=O)O)cc2)c1 | 4.94% (inactive) |
| CCCN1CCC(=O)N(C(CSc2ccc(C)cc2)Cc2ccccc2)CC1 (configuration not stated) | 2.31% (inactive) |
| CN(C)c1ccc(NC(=O)CSc2n[nH]c(-c3ccco3)n2)cc1 | 0.0598% (inactive) |
| O=C1CN(Cc2ccccc2)S(=O)(=O)c2ccccc21 | 13.2% (inactive) |
| Cc1noc(C)c1C(=O)N1CCOCC1 | 0.778% (inactive) |
| CCOC(=O)CCc1c(C)c(C#N)c2[nH]c3ccccc3n2c1=O | -41.6% (active) |
| CC(C)(C)c1ccc(C(=O)NCCn2c(N)c(C#N)c3nc4ccccc4nc32)cc1 | -0.974% (inactive) |
| CC(c1ccccn1)N(C)C(=O)c1ccc2nc(Cc3cccc(Cl)c3)oc2c1 (configuration not stated) | 1.38% (inactive) |

| SMILES | activity change, negative = inhibition |
| --- | --- |
| COC(=O)N1C(/C=C/C=C/c2ccc(OC)cc2)=Cc2ccccc2C1CC(C)=O (configuration not stated) | -0.194% (inactive) |
| CCSc1nsc(NC(=O)Nc2cccc(C(C)=O)c2)n1 | -3.71% (inactive) |
| O=C(/C=C/c1ccc(N2CCOCC2)cc1)c1ccccc1 | -2.68% (inactive) |
| CCOc1ccc(CCNC(=O)Nc2ccccc2)cc1OCC | 1.61% (inactive) |
| O=c1c(O)c(Br)ccc2c(Br)c(O)c(O)c(O)c12 | -45.3% (active) |
| O=C(N/N=C/c1c(Cl)[nH]c2ccccc12)c1sc2ccccc2c1Cl | -8.68% (inactive) |
| CC(=O)Nc1ccc(OCC(=O)NCc2ccc(C)cc2)cc1 | 0.378% (inactive) |
| O=S(=O)(Nc1ccc2nc(-c3ccco3)[nH]c2c1)c1ccccc1 | -35.1% (active) |
| CCN1CCN(c2sc(S(C)(=O)=O)nc2S(=O)(=O)c2ccc(Cl)cc2)CC1 | 1.03% (inactive) |
| Cc1cccc(OCC(=O)NCCNC(=O)c2cccnc2)c1 | 0.0752% (inactive) |
| CC(C)Oc1c(Br)cc(Br)cc1/C=N/NC(N)=S | -0.43% (inactive) |
| COc1cccc(CN(C)C(=O)CC23CC4CC(CC(C4)C2)C3)c1OC | -1.24% (inactive) |
| Oc1ccc2ccccc2c1C=Nc1ccccc1 | -34.9% (active) |
| CC(=O)Nc1ccc(N2C(=O)C3C4C=CC(CC4)C3C2=O)cc1 (configuration not stated) | -0.366% (inactive) |
| CCN(CC)c1ccc(C(=O)Nn2c(C)nc3ccccc3c2=O)cc1 | 2.59% (inactive) |
| CC(C)(C)OC(=O)NCCCCC1=CC2=CC(=O)C(C)(OC(=O)c3cccs3)C(=O)C2=CO1 (configuration not stated) | 0.595% (inactive) |
| CC(=O)N1CCc2c(sc(NC(=O)CCS(=O)(=O)c3ccccc3)c2C#N)C1 | 1.84% (inactive) |
| COc1ccc(Br)cc1C1C2C=CCC(C)C2C(=O)N1Cc1ccccc1 (configuration not stated) | 4.05% (inactive) |
| COCCn1nnnc1C(c1cc2ccc(OC)cc2[nH]c1=O)N1CCc2ccccc2C1 (configuration not stated) | -47.7% (active) |
| COc1ccc2[nH]cc(CCNc3cc(-c4ccccc4CN(C)C)ncn3)c2c1 | -1.84% (inactive) |
| Cn1c(=O)c2cn(-c3cccc4ccccc34)cc2n(C)c1=O | -34.2% (active) |
| CCOC(=O)c1ccccc1C(=O)N1CCOCCOCCOCC1 | -0.445% (inactive) |
| CN(CCC(=O)Nc1cc(S(=O)(=O)N(C)C)ccc1Cl)CC(=O)Nc1ccc(F)cc1 | 0.642% (inactive) |

| SMILES | activity change, negative = inhibition |
| --- | --- |
| O=C1C(c2ccccn2)=[N+]([O-])c2ccccc21 | -40.5% (active) |
| CCn1nccc1C(=O)Nc1ccc(S(=O)(=O)NC23CC4CC(CC(C4)C2)C3)cc1 | -40.9% (active) |
| CC1C(=O)C(C)C(c2ccc(O)cc2)NC1c1ccc(O)cc1 (configuration not stated) | -1.45% (inactive) |
| COC(=O)C1=C(C(=O)OC)[C@@H]2Nc3ccccc3[C@@]23C[C@@H](C(=O)OC)N(S(=O)(=O)c2ccc([N+](=O)[O-])cc2)C3=N1 | -1.96% (inactive) |
| Cc1cccc(C)c1NC(=O)CN1C(=O)C(C)Oc2ccccc21 (configuration not stated) | 0.123% (inactive) |
| Cc1cccc2c3c(ccc12)C1=C(C(=O)C3=O)C(C)CO1 (configuration not stated) | -60.2% (active) |
| O=C(COCc1cc(-c2ccc3c(c2)OCO3)on1)N1CCN(c2cccc(Cl)c2)CC1 | -0.674% (inactive) |
| Cc1c(Cl)cccc1NC(=O)NCc1ccc(C)n1C | 0.306% (inactive) |
| CC[C@@H](C)[C@H](NC(=O)CCc1c(C)c2cc3c4c(oc3c(C)c2oc1=O)CCCC4)C(=O)O | 0.476% (inactive) |
| Cc1ccc(C(=O)NCCN2CCOCC2)cc1C | 3.18% (inactive) |
| CCCCN(CC)C(=O)C1CCCN(S(=O)(=O)c2cccc3nsnc23)C1 (configuration not stated) | -1.17% (inactive) |
| COc1ccc(-c2ccc(C3C4C=CCCC4(C)C(=O)N3Cc3ccccc3)c(F)c2)cc1OC (configuration not stated) | 2.19% (inactive) |
| O=C(CN1C(=O)c2ccccc2C1=O)NCc1ccc(C(=O)O)cc1 | 0.209% (inactive) |
| O=[N+]([O-])c1cccc2ncccc12 | 0.0628% (inactive) |
| COc1ccc(CCNC(=O)CSCc2ccc(Br)cc2)cc1OC | -0.53% (inactive) |
| Cc1cc(CNC(=O)C2CCC(=O)N(CCc3ccc(Cl)cc3)C2)no1 (configuration not stated) | 2.61% (inactive) |
| COc1cc(NC(=O)c2ccccc2)c(OC)cc1NC(=O)Cc1ccccc1 | -0.254% (inactive) |
| O=C(CSc1cccc[n+]1[O-])c1ccc(-c2ccccc2)cc1 | -0.455% (inactive) |
| O=Cc1cn(-c2ccccc2)nc1-c1ccccn1 | 0.364% (inactive) |
| COc1ccc(OC)c(C(c2nnnn2C(C)(C)C)N2CCc3ccccc3C2)c1 (configuration not stated) | -0.0178% (inactive) |
| CC(C)CC[n+]1ccn(C2=C([O-])c3ccccc3C(=O)/C2=N\S(=O)(=O)c2ccccc2)c1 | -54.9% (active) |
| CCOC(=O)c1c(C)[nH]c(C)c1S(=O)(=O)N(C)CC(=O)Nc1ccccc1C | 0.829% (inactive) |
| CCOC(=O)c1c(C)[nH]c2c1-c1ccccc1C(=O)C2=O | -46.9% (active) |
